Methyltransferases: Primary Screen for Target Class Profiling of Small Molecule Inhibitors of Methyltransferases; hit rate 3.9% among 25,000; purified enzyme, MTase-Glo SAH luminescence; stronger effect = lower value; calls only at 40 µM; call rule not given here
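Each enzyme was assayed with SAM and its substrate. SAH formation detected by MTase-Glo luminescence; single-point 40 uM screen[…].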
MTase-Glo counter: Counterscreen for Target Class Profiling of Small Molecule Inhibitors of Methyltransferases; shares compounds with Methyltransferases; MTase-Glo coupled enzymes, SAH conversion luminescence, no MTase; Potency, µM (series often up to 57.3 µM), most hits filed as inhibitors; hit rate 6% among 180; AID 1745851, 2022; active = well fitted inhibition curve with a large enough effect; inconclusive = small, poorly fitted or top-dose-only effect
Of the large screens only hits and unclear results are named; the others gave an inactive call (follow-up assays come after a bar, where shown). The sample as a whole holds a higher share of hits than the screen did.

Cc1cnc(CCNC(=O)Nc2ccc3c(c2)OCCO3)n1C1CCC1	Methyltransferases active | MTase-Glo counter inactive
CC1(C(=O)NC2CCCCCC2)Cn2c(cc3occc32)C(=O)N1Cc1cccc(Cl)c1 (stereo unspecified)	none
Cc1ccc(C(=O)Cn2nc3n(CCC(C)C)c(=O)c4ccccc4n3c2=O)c(C)c1	none
COC(=O)c1ncn2c1C(=O)N(c1cccc(SC)c1)C(C)(C(=O)NC1CCCCC1)C2 (stereo unspecified)	none
Cn1c(=O)c2ccc(C(=O)NC3CCCC3)cc2n2c(SCC(=O)c3ccc(F)cc3)nnc12	none
Cc1ccc(Cl)cc1Nc1nn2c(=O)c3ccc(C(=O)NC4CCC(C)CC4)cc3nc2s1 (stereo unspecified)	none
c1ccc(N2CCN(CCc3nn[nH]n3)CC2)cc1	none
Cc1noc2c(NC3CCN(C)CC3)cc(-c3cccs3)nc12	Methyltransferases active | MTase-Glo counter inactive
Cc1cc2c(cc1S(=O)(=O)N1CCN(c3cccc(C)c3C)CC1)n(C)c(=O)n2C	none
CCN1CCN(C(=O)Cn2c(=O)oc3cc(S(=O)(=O)N4CC(C)CC(C)C4)ccc32)CC1 (stereo unspecified)	none
CN1C(=O)c2cc(NC(=O)c3cc(-c4ccncc4)nc4ccccc34)ccc2N2CCN=C12	none
O=C(CCc1nnc2n(Cc3ccc(Cl)cc3)c(=O)c3ccccc3n12)NCCCN1CCOCC1	none
Cn1ncc2c(N3CCN(S(N)(=O)=O)CC3)nc(C3CCCC3)nc21	Methyltransferases active | MTase-Glo counter inconclusive
CCCn1c(=O)c2ccccc2n2c(SCc3c(F)cccc3Cl)nnc12	none
Cc1cnc(CC2CCN(C(=O)Nc3ccc4c(c3)OCCO4)C2)n1C1CC1 (stereo unspecified)	none
CCN(CCCNC(=O)CCCc1nnc2n3nc(-c4ccccc4)nc3c3ccccc3n12)c1ccccc1	none
CCCn1c(=O)c2ccc(C(=O)NC3CCCCC3)cc2n2c(SCc3cccc(OC)c3)nnc12	none
Fc1ccccc1CN1CCC[C@H]1c1nc(-c2ccnc(N3CCOCC3)c2)no1	none
CCC1CCCCN1CCCNC(=O)c1cc2n(n1)CC(C)(C(=O)NC1CCCC1)N(C)C2=O (stereo unspecified)	none
O=C(CCc1nnc2n(CCc3ccccc3)c(=O)c3ccccc3n12)NCCc1ccccc1	none
CCOc1ccc(OCC)c(NS(=O)(=O)c2ccc3[nH]c(=O)[nH]c3c2)c1	none
O=C(Nc1ccnc(NC(=O)C2CC2)c1)c1c(Cl)cccc1Cl	none
CN(C(=O)Cn1nc2n(C)c(=O)c3ccc(C(=O)NC4CCCC4)cc3n2c1=O)c1ccccc1	none
CCc1ccc(S(=O)(=O)N2CCC(C3CCN(C(C)=O)CC3)C2)cc1 (stereo unspecified)	none
COc1ccc(CNc2cc3c(cn2)CN(C)CCN3)cc1OC	Methyltransferases active | MTase-Glo counter inactive
Cc1nc2cccnc2n1CC1CCCN(S(=O)(=O)c2ccc3c(c2)OCCO3)C1 (stereo unspecified)	Methyltransferases active | MTase-Glo counter inactive
Cc1cc(N2C(=O)Cn3cccc3C2C(=O)NC2CCC(C)CC2)ccc1Br (stereo unspecified)	none
COc1cc(C2Oc3c(O)cc(CCCO)cc3C2CO)ccc1O[C@H]1O[C@H](C)[C@@H](O)[C@H](O)[C@@H]1O (stereo partly specified)	none
C/C=C/c1ccc2c(c1)[C@@H](C)[C@H](c1ccc(O)cc1)O2	Methyltransferases active
COc1ccc(CNC(=O)c2ccc3c(=O)n(-c4ccc(F)cc4)c4nnc(C)n4c3c2)cc1	none
CC1(C)CC[C@]2(C(=O)O[C@@H]3O[C@H](CO)[C@@H](O)[C@H](O)[C@H]3O)CC[C@]3(C)C(=CCC4[C@@]5(C)CC[C@H](O[C@H]6O[C@H](CO)[C@@H](O)[C@H](O[C@@H]7O[C@H](CO)[C@@H](O)[C@H](O)[C@H]7O)[C@H]6O)C(C)(C)C5CC[C@]43C)[C@@H]2C1 (stereo partly specified)	none
CC(CN1C(=O)c2ccc(-c3ccco3)n2CC1(C)C(=O)NC1CCCC1)c1ccccc1 (stereo unspecified)	none
O=C(O)CCCc1c[nH]c2ccccc12	none
CC1(C(=O)NCc2ccc(Cl)cc2)Cn2c(ccc2-c2ccco2)C(=O)N1Cc1ccc2c(c1)OCO2 (stereo unspecified)	none
COC(=O)c1ncn2c1C(=O)N(Cc1ccccc1OC)C(C)(C(=O)NC1CCCCC1)C2 (stereo unspecified)	none
c1ccc(CNc2cc(-c3cc(N4CCCCC4)ncn3)c3cc[nH]c3n2)nc1	Methyltransferases active | MTase-Glo counter inactive
COc1ncccc1-c1cc(-c2c(C)noc2C)c2cncn2c1	none
Cc1cnc(CCNC(=O)c2n[nH]c(=O)c3ccccc23)n1C1CCCCC1	Methyltransferases active | MTase-Glo counter inactive
Cc1ccc(C(N)=O)cc1-c1cc(NCc2cccnc2)nc2[nH]ccc12	none
COc1ccc(OC)c(S(=O)(=O)N2CC[C@@H]3COCCN(C)[C@@H]3C2)c1	none
COc1cccc([S+](=O)([O-])N2CCC3(C2)N=C(c2cccnc2)C(=O)N3)c1 (stereo unspecified)	Methyltransferases active | MTase-Glo counter inactive
O=C(CCc1nnc2n(Cc3ccc(Cl)cc3)c(=O)c3ccccc3n12)NCCN1CCCC1	Methyltransferases active
CCCn1c(=O)c2ccc(C(=O)NCC(C)C)cc2n2c(=O)n(Cc3ccccc3F)nc12	none
CCc1ccc(CN2C(=O)c3cc(-c4ccc(OC)cc4)nn3CC2(C)C(=O)NCc2ccccc2OC)cc1 (stereo unspecified)	none
Cc1ccccc1NC(=O)N1CCn2c(C)ccc2C1C(C)C (stereo unspecified)	none
CN1C(=O)c2cc(C(=O)NC3CCCCCC3)nn2CC1(C)C(=O)NC1CCCCCC1 (stereo unspecified)	none
Cc1ccc(N2C(=O)c3cc4ccccc4n3CC2(C)C(=O)NC2CCCC2)c(C)c1 (stereo unspecified)	none
Cc1ccccc1Cn1nc2n(Cc3ccccc3)c(=O)c3ccc(C(=O)NC4CCCC4)cc3n2c1=O	none
Cc1ccc(C)c(N2C(=O)CSc3c(c4ccccc4n3C)C2C(=O)NCCCOC(C)C)c1 (stereo unspecified)	none
Cc1ccc(CCNC(=O)CCCn2ccc3cc(S(=O)(=O)N4CCCC4)ccc32)cc1	none
COCC(=O)Nc1ccc(-c2noc([C@@H]3CCCN3Cc3ncc[nH]3)n2)cn1	none
CCOc1ccc(CN2C(=O)c3cc4oc(C)cc4n3CC2(C)C(=O)NC2CCCCC2)cc1 (stereo unspecified)	none
Cc1ccc2c(c1)C=Cc1cc(C)ccc1C2c1cn(Cc2ccc(C(=O)Nc3nn[nH]n3)o2)c(=O)[nH]c1=S	Methyltransferases active
OCCN1CCN(c2ccc(-c3nc(-c4cccc(C(F)(F)F)c4)no3)cn2)CC1	none
C[C@@H]1CC[C@]2(C(=O)O[C@@H]3O[C@H](CO)[C@@H](O)[C@H](O)[C@H]3O)CC[C@]3(C)C(=CCC4[C@@]5(C)C[C@@H](O)[C@H](O)C(C)(C)C5CC[C@]43C)C2[C@]1(C)O (stereo partly specified)	none
CCCn1c(C)cnc1CCNC(=O)CC1CCN(C(C)=O)CC1	none
Cc1[nH]c2ccccc2c1CCNC(=O)c1ccccc1F	none
O=C(CCc1nnc2n(Cc3ccccc3Cl)c(=O)c3ccccc3n12)N1CCC(Cc2ccccc2)CC1	none
CN1CCN(c2ncnc3sc4c(c23)CCNC4)CC1	Methyltransferases active | MTase-Glo counter 15µM
CN1C(=O)c2cc(C(=O)NCc3cccs3)nn2CC1(C)C(=O)NC1CCCCC1 (stereo unspecified)	none
